Test systems include NCI-H23 lung; NCI-H226 lung; NCI-H322M lung; HOP-62 NSCLC; NCI-H460 lung; HOP-92 NSCLC; NCI-H522 lung; A549/ATCC NSCLC; 786-0 renal; COLO 205 colon.
Common to all, as to experiment: NCI-60 one-dose screen, 48 h (100 = growth as untreated, 0 = no growth, -100 = all killed)
Conditions in all cases: 10 µM unless noted

Molecules are shown by their SMILES. This is part of a sample that, as a whole, favours compounds with a hit. Of some 83,000 tested, about 20% had one in any assay.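 Each cell line was grown in a 96-well plate and treated with one concentration of compound for 48 hours. Values below 10 were considered active.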 A number with no mark means an inactive call. The source made the active and inactive calls.

`O=C(Nc1ccccc1)c1sc(-c2cccc(C(F)(F)F)c2)cc1O`: the growth was 54.1% with NCI-H23 lung; 80.1% in the test with NCI-H226 lung; 77.1% in the test on NCI-H322M lung; 79.5% in the test with HOP-62 NSCLC; 49.4% with NCI-H460 lung; -7.04% (active) with HOP-92 NSCLC. For the same compound, the growth was 39.6% with NCI-H522 lung, 64.2% in the test with A549/ATCC NSCLC, 89.6% in the test with 786-0 renal and 107% in the test on COLO 205 colon.
Turning to `O=c1[nH]c(=O)n(C2CC(O)C(CO)O2)cc1CO` (stereo not given), the growth with NCI-H23 lung is 41.6%; in the test with NCI-H226 lung, 98.2%; with NCI-H322M lung, 102%; with HOP-62 NSCLC, 32.8%; in the test on NCI-H460 lung it was 65.9%; in the test with HOP-92 NSCLC it was 105%. In addition, the growth with NCI-H522 lung was 101%; in the test on A549/ATCC NSCLC, 86.5%; in the test with 786-0 renal it was -18.5% (active); in the test with COLO 205 colon, 120%.
Regarding `O=c1[nH]c(NCc2nnnn2-c2ccc(Br)cc2)nc2sc3c(c12)CCCC3`, the growth in the test on NCI-H23 lung is 97.6%; in the test on NCI-H226 lung, 94.3%; in the test on NCI-H322M lung, 91.1%; with HOP-62 NSCLC, 94.1%; in the test with NCI-H460 lung, 100%; in the test on HOP-92 NSCLC, 94.5%. The growth in the test on NCI-H522 lung is 72.2%; with A549/ATCC NSCLC, 77.4%; with 786-0 renal, 88%; with COLO 205 colon, 97.9%.
With `C[C@@H]1CC[C@@H]2[C@@H]1[C@H](OC(=O)/C=C/c1ccccc1)[C@]1(C3CCCCC3)C[C@@H](NC(=O)CO)[C@@]2(C)O1`, the growth with NCI-H23 lung is 95.8%; in the test on NCI-H226 lung it was 102%; in the test on NCI-H322M lung, 92.9%; with HOP-62 NSCLC, 112%; in the test on NCI-H460 lung, 94.5%; in the test on HOP-92 NSCLC, 94.4%. For the same compound, the growth with NCI-H522 lung was 71.9%; in the test on A549/ATCC NSCLC, 101%; with 786-0 renal, 96.4%; in the test with COLO 205 colon it was 109%.
For `COc1cc(/C=C/C(=O)c2ccc(Nc3nc(Nc4ccccc4)nc(Nc4ccc(Cl)cc4)n3)cc2)cc(OC)c1OC`, the growth in the test with NCI-H23 lung was 15.5%; in the test on NCI-H226 lung it was 39.2%; with NCI-H322M lung, 73.3%; in the test on HOP-62 NSCLC, 52.7%; in the test with NCI-H460 lung, 50.5%; with HOP-92 NSCLC it was 1.92% (active). The growth in the test with NCI-H522 lung is 77.3%; in the test with A549/ATCC NSCLC, 84.5%; with 786-0 renal it was -25.4% (active); in the test on COLO 205 colon it was 94.8%.
For the compound `Cc1ccc(O)c(C(=O)c2ccccc2Cl)c1`, the growth is 94.3% in the test on NCI-H23 lung; 100% in the test on NCI-H226 lung; 109% in the test on NCI-H322M lung; 98.3% with HOP-62 NSCLC; 109% in the test with NCI-H460 lung; 112% in the test on HOP-92 NSCLC. Moreover, the growth in the test with NCI-H522 lung is 102%; in the test on A549/ATCC NSCLC, 104%; with 786-0 renal, 99.1%; with COLO 205 colon, 138%.
For the compound `COc1cc2oc(-c3cccc(C(=O)Nc4ccc(C#N)cc4)c3)cc(=O)c2c(O)c1OC`, the growth in the test on NCI-H23 lung is 38.2%; in the test on NCI-H226 lung it was 21.2%; in the test with NCI-H322M lung it was 72.7%; with HOP-62 NSCLC, -31.8% (active); in the test on NCI-H460 lung, 18.9%; with HOP-92 NSCLC, 79.2%. For the same compound, the growth with NCI-H522 lung was 61.2%; in the test with A549/ATCC NSCLC it was 37.4%; in the test on 786-0 renal it was 70.4%; in the test with COLO 205 colon, 39.9%.
On to `COc1cc(NC(=O)c2cccc(-c3cc(=O)c4c(O)c(OC)c(OC)cc4o3)c2)cc(OC)c1OC`, for which the growth in the test on NCI-H23 lung was 34.9%; in the test on NCI-H226 lung, 7.69% (active); in the test on NCI-H322M lung, 74.4%; in the test on HOP-62 NSCLC, 11.7%; with NCI-H460 lung it was 53.8%; in the test with HOP-92 NSCLC, 56.1%. The growth is 41.2% with NCI-H522 lung, 40.5% with A549/ATCC NSCLC, 66.3% in the test on 786-0 renal and 67.7% in the test on COLO 205 colon.
For `Cc1nc(Nc2ccc(NC(=S)Nc3ccccc3)cc2)c2ccccc2n1`, the growth in the test on NCI-H23 lung is 91.6%; with NCI-H226 lung, 97.4%; in the test with NCI-H322M lung, 103%; in the test with HOP-62 NSCLC it was 118%; in the test with NCI-H460 lung, 107%; in the test with HOP-92 NSCLC it was 115%. The growth in the test with NCI-H522 lung was 105%; in the test with A549/ATCC NSCLC, 95.9%; with 786-0 renal, 103%; in the test on COLO 205 colon, 106%.
As to `CCC(O)(C(c1ccccc1)c1ccccn1)C(c1ccccc1)c1ccccn1` (stereo not given), the growth with NCI-H23 lung was 110%; with NCI-H226 lung it was 104%; in the test with NCI-H322M lung it was 98.6%; in the test on HOP-62 NSCLC, 106%; with NCI-H460 lung, 110%; in the test on HOP-92 NSCLC it was 109%. For the same compound, the growth in the test on NCI-H522 lung is 102%; in the test on A549/ATCC NSCLC, 104%; in the test with 786-0 renal, 105%; in the test with COLO 205 colon, 105%.
As to `COc1ccc(NC(=O)c2cccc(-c3cc(=O)c4c(O)c(OC)c(OC)cc4o3)c2)cc1`, the growth was 91.3% in the test with NCI-H23 lung; 91.9% with NCI-H226 lung; 99.5% with NCI-H322M lung; 72.2% in the test on HOP-62 NSCLC; 92.7% in the test with NCI-H460 lung; 23.6% with HOP-92 NSCLC. For the same compound, the growth with NCI-H522 lung is 79.4%; in the test with A549/ATCC NSCLC, 81.3%; in the test with 786-0 renal, 43%; in the test with COLO 205 colon, 97.6%.
With `Nc1c(-c2nc3ccccc3c(=O)[nH]2)nnn1-c1ccc(Cl)cc1`, the growth with NCI-H23 lung is 78.9%; with NCI-H226 lung, 102%; with NCI-H322M lung, 78.3%; in the test on HOP-62 NSCLC, 57.2%; with NCI-H460 lung, 56.2%; in the test on HOP-92 NSCLC it was 101%. The growth in the test with NCI-H522 lung was 52.5%; with A549/ATCC NSCLC, 40.6%; with 786-0 renal, 82.2%; in the test on COLO 205 colon, 98.6%.
As for `COc1cc(C(=O)Nc2cc(O)c(CC=C(C)C)c(O)c2)cc2c1O[C@]1(C)CC[C@@H](O)C(C)(C)[C@H]1C2`, the growth in the test with NCI-H23 lung was 38.7%; in the test on NCI-H226 lung it was 47.6%; with NCI-H322M lung, 66.4%; in the test on HOP-62 NSCLC, 6.01% (active); with NCI-H460 lung, 15.6%; in the test on HOP-92 NSCLC, -5.08% (active). Besides, the growth is 10% in the test on NCI-H522 lung, 18.5% with A549/ATCC NSCLC, -11.7% (active) with 786-0 renal and -11.8% (active) with COLO 205 colon.

(Values after PubChem BioAssay (NCI).)
